According to PubChem BioAssay (NCATS):
Results filed as inconclusive are left out. Active and inactive are the calls of the source. Calls follow the shape of the dose curve; as a rule, active = well fitted cell-killing curve with a large enough effect; inconclusive = small, poorly fitted or top-dose-only effect, or effect the other way; inactive = no such curve, though single readings can be large or run the other way. Non-standard residues stand in square brackets, D forms with d. Residues, ends and D or L forms follow the SMILES beside them. *: point of attachment. Nva = CCC[C@H](N)C(=O)O; Cbz = O=C(OCc1ccccc1)*

Assay: qHTS of pediatric cancer cell lines to identify multiple opportunities for drug repurposing: Confirmatory screen for SJ-GBM2 cells (AID 1347116);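 also: 48 hour compound exposure; nearly all actives have a fitted effect of over 60% in size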
Details: SJ-GBM2 glioblastoma cells, viability; series mostly up to 45.9 µM; activity change, negative = cytotoxic: at the top concentration
Source text: Drug repurposing or repositioning has been offered as a strategy for drug development in oncology programs. This approach has special potential for childhood cancers and other rare or orphan diseases, where the expected return on new drug development has been a disincentive to pharmaceuticals.
In this project we exploit the poly-pharmacology of drugs to discover new indications via phenotypic screening of a panel of 19 well-characterized cell lines derived from solid tumors seen in children and adolescents. The goal is to identify approved drugs with previously unrecognized anticancer properties that has the potential to reveal new mechanisms and biological processes involved in carcinogenesis or drug resistance. We employed a titration-based paradigm (quantitative high-throughput screening or qHTS), where all compounds were tested at multiple concentrations for their effect on cell viability. Concentration-response curves (CRCs) were derived directly from the primary screen, and both potency and efficacy values were used to identify compounds with robust bioactivity profiles. We screened the NIH Chemical Genomics Center (NCGC) Pharmaceutical Collection (NPC) and Mechanism Interrogation Plate (MIPE) small molecule collections of approved and investigational compounds against these cell lines; and measured metabolically active cells after 48 hours of compound treatment as a proxy for cell viability.
Assay Submitter: Nathalia J. Martinez, National Center for Advancing Translational Sciences, National Institutes of Health, Rockville, MD, USA; email: natalia.martinez@nih.gov
[1] Shen, M et al. Quantitative high-throughput phenotypic screening of pediatric cancer cell lines identifies multiple opportunities for drug repurposing. Oncotarget 2017 Dec 19;9(4):4758-4772. PMID 29435139.
The cells were obtained from University of North Carolina (UNC), Pediatric Preclinical Testing Program (PPT), and Coriell Institute (CI).
qHTS cell viability assay:
Cells were assayed in growth media at a density of 500-1,000 cells/well. Five microliters of cells were dispensed into 1,536-well, white, solid-bottom, TC-treated plates (Greiner Bio One) using a multidrop dispenser and incubated at 37 degrees C, 5% CO2, under a humidified atmosphere for 5 hours. Twenty-three nanoliters of compounds and controls (neutral control DMSO or positive control bortezomib at final concentration of 2.3 µM) were subsequently transferred by Kalypsys pintool. For primary screens, the MIPE collection was tested at 11-point dilutions (final concentrations range from 0.78 nM to 46 µM) and the NPC collection at 8-point dilutions (final concentrations range from 0.59 nM to 46 µM). Compounds tested in follow-up screens were assayed at 11-point dilutions. Cells were incubated for 48 hours, followed by addition of 3 uL of CellTiter-Glo (Promega). After a 15 min incubation at room temperature, samples were analyzed for luminescence intensity using a ViewLux High-throughput CCD imager equipped with clear filters.
Potency is read from the fitted curve at half-maximal effect.

Structure (SMILES) | Potency | activity change, negative = cytotoxic | outcome
CC(C)(O)Cn1c(NC(=O)c2ccc(-c3cn[nH]c3)s2)nc2cc(CN3CCOCC3)ccc21 | 1.17 µM (active) |  | 
CC[C@@]1([C@@H]2O[C@@H]([C@H]3O[C@@](O)(CO)[C@H](C)C[C@H]3C)C[C@H]2C)CC[C@H]([C@]2(C)CC[C@]3(C[C@H](O)[C@@H](C)[C@@H]([C@@H](C)[C@@H](OC)[C@H](C)C(=O)O)O3)O2)O1 | 1.15 µM (active) |  | 
O=C(C=CC#Cc1cccc(NS(=O)(=O)c2ccccc2)c1)NO | 4.65 µM (active) |  | 
Oc1ccc(-c2ccc(-c3cc(Nc4cccc(CNC5CC5)c4)n[nH]3)cc2)c(O)c1 | 14.7 µM (active) |  | 
COC[C@H](NC(=O)c1cnc(C)s1)C(=O)N[C@@H](COC)C(=O)N[C@@H](Cc1ccccc1)C(=O)[C@@]1(C)CO1 | 0.131 µM (active) |  | 
COc1ccc2c(c1OC)C(=O)OC2[C@H]1c2c(cc3c(c2OC)OCO3)CCN1C (stereo not given in full) |  | 3.87% (inactive) | 
CC(=O)O[C@H]1C[C@@H]2CC[C@H]3[C@H]4C[C@H]([N+]5(C)CCCCC5)[C@@H](OC(C)=O)[C@@]4(C)CC[C@@H]3[C@@]2(C)C[C@H]1N1CCCCC1 | 14.7 µM (active) |  | 
CN[C@H]1[C@@H](O)[C@@H]2O[C@@H]3O[C@H](C)CC(=O)[C@]3(O)O[C@@H]2[C@@H](NC)[C@H]1O |  |  | inactive
CCN(CC)Cc1ccc2cc(COC(=O)Nc3ccc(C(=O)NO)cc3)ccc2c1 |  |  | inactive
C[C@@H](Oc1ccc2[nH]nc(C=Cc3cnn(CCO)c3)c2c1)c1c(Cl)cncc1Cl | 18.5 µM (active) |  | 
CCC[C@@H](C=O)NC(=O)[C@H](CC(C)C)NC(=O)[C@H](CC(C)C)NC(=O)OCc1ccccc1 (Cbz-Leu-Leu-[Nva]-aldehyde) | 2.08 µM (active) |  | 
CC(C)NC[C@@H](C(=O)N1CCN(c2ncnc3c2[C@H](C)C[C@H]3O)CC1)c1ccc(Cl)cc1 |  | -27.2% (inactive) | 
COc1ccc(C[C@@H](C)[C@@H](C)Cc2ccc(OC)c(OC)c2)cc1OC |  | 10.5% (inactive) | 
CN(CC(=O)N(Cc1ccc(C2CCCCC2)cc1)c1ccc(C(=O)O)c(O)c1)S(=O)(=O)c1c(F)c(F)c(F)c(F)c1F |  | -16.1% (inactive) | 
C=Cc1c(C)c2cc3nc(cc4[nH]c(cc5nc(cc1[nH]2)C(C)=C5CCC(=O)O)c(CCC(=O)OC)c4C)[C@@]1(C)C3=CC=C(C(=O)OC)[C@H]1C(=O)OC |  | -17.5% (inactive) | 
COc1cccc2c1C(=O)c1c(O)c3c(c(O)c1C2=O)C[C@@](O)(C(=O)CO)C[C@H]3O[C@H]1C[C@H](N)[C@H](O)[C@H](C)O1 | 0.928 µM (active) |  | 
Cn1c(Nc2ccc(C(F)(F)F)cc2)nc2cc(Oc3ccnc(-c4ncc(C(F)(F)F)[nH]4)c3)ccc21 |  | -29.3% (inactive) | 
COc1ccc(Nc2cc(-c3cnc(N)nc3)nc(N3CCOCC3)n2)cn1 | 2.61 µM (active) |  | 
COc1cccc2c1C(=O)c1c(O)c3c(c(O)c1C2=O)C[C@@](O)(C(=O)CO)C[C@@H]3O[C@H]1C[C@H](N)[C@@H](O)[C@H](C)O1 | 0.737 µM (active) |  | 
C=CC(=O)Nc1ccc2ncnc(Nc3ccc(OCc4cccc(F)c4)c(Cl)c3)c2c1 | 2.61 µM (active) |  | 

Structure (SMILES) | Potency | activity change, negative = cytotoxic | outcome
Cc1ccc([N+](=O)[O-])cc1S(=O)(=O)N(C)N=Cc1cnc2ccc(Br)cn12 | 0.465 µM (active) |  | 
CC(C)C[C@H](NC(=O)[C@@H](NC(=O)c1cccc(-c2ccccc2)n1)[C@@H](C)O)B(O)O | 0.0465 µM (active) |  | 
CC(C=CC(=O)NO)=C[C@@H](C)C(=O)c1ccc(N(C)C)cc1 | 2.08 µM (active) |  | 
Nc1ncn([C@@H]2O[C@H](CO)[C@@H](O)[C@@H]2O)c(=O)n1 | 16.5 µM (active) |  | 
CC(C)C[C@@H](C=O)NC(=O)[C@H](CC(C)C)NC(=O)[C@H](CC(C)C)NC(=O)OCc1ccccc1 (Cbz-Leu-Leu-Leu-aldehyde) | 1.04 µM (active) |  | 
C=CC(=O)N1CCc2ccc(-n3c(=O)ccc4cnc5ccc(-c6cnn(C)c6)cc5c43)cc21 | 9.27 µM (active) |  | 
CCOc1cc2ncc(C#N)c(Nc3ccc(OCc4ccccn4)c(Cl)c3)c2cc1NC(=O)C=CCN(C)C | 4.14 µM (active) |  | 
N#CNC(=NCCCCCCOc1ccc(Cl)cc1)Nc1ccncc1 | 0.0414 µM (active) |  | 
CO[C@@H]1[C@@H](O)[C@H](O)[C@@H](n2c3c(Cl)cccc3c3c4c(c5c6cccc(Cl)c6[nH]c5c32)C(=O)NC4=O)O[C@@H]1CO | 5.22 µM (active) |  | 
O=S(=O)(O)CCSSCCS(=O)(=O)O |  | 4.89% (inactive) | 
CS[C@H]1SC[C@@H]2C(=O)N(C)[C@H](C(C)C)C(=O)OC[C@H](NC(=O)c3cnc4ccccc4n3)C(=O)N[C@H](C)C(=O)N(C)[C@@H]1C(=O)N(C)[C@H](C(C)C)C(=O)OC[C@H](NC(=O)c1cnc3ccccc3n1)C(=O)N[C@H](C)C(=O)N2C |  |  | inactive
O=C(NCc1ccccc1)[C@H](Cc1ccccc1)NC(=O)[C@@H]1O[C@@H]1C(=O)NCCc1ccc(O)cc1 |  |  | inactive
CCCCC(=O)O[C@]1(C(=O)CO)[C@@H](C)C[C@H]2[C@@H]3CCC4=CC(=O)C=C[C@]4(C)[C@@]3(F)[C@@H](O)C[C@@]21C |  | 15% (inactive) | 
Cc1ncc(-c2ccnc(Nc3ccc(S(C)(=O)=O)cc3)n2)n1C(C)C | 2.61 µM (active) |  | 
C[C@H]1[C@@H](OC(=O)CCC(=O)O)O[C@@H]2O[C@@]3(C)CC[C@@H]4[C@H](C)CC[C@@H]1[C@@]24OO3 | 1.17 µM (active) |  | 
COC1=C2C[C@@H](C)C[C@H](OC)[C@@H](O)[C@@H](C)C=C(C)[C@H](OC(N)=O)[C@@H](OC)C=CC=C(C)C(=O)NC(=CC1=O)C2=O | 1.31 µM (active) |  | 
CC1(C)O[C@@H]2C[C@H]3[C@@H]4CCC5=CC(=O)C=C[C@]5(C)[C@@H]4[C@@H](O)C[C@]3(C)[C@]2(C(=O)CO)O1 |  |  | inactive
C=CCNC1=C2C[C@@H](C)C[C@H](OC)[C@@H](O)[C@@H](C)C=C(C)[C@H](OC(N)=O)[C@@H](OC)C=CC=C(C)C(=O)NC(=CC1=O)C2=O | 0.165 µM (active) |  | 
CNC(=O)c1cccc(-c2ccc3c(N4CCOC[C@H]4C)nc(N4CCOC[C@H]4C)nc3n2)c1 | 2.61 µM (active) |  | 
CS(=O)(=O)N1CCc2c(-c3cnc(N)nc3)nc(N3CCOCC3)nc21 | 7.37 µM (active) |  | 
